HP1b binding inh: HTS for Inhibitors of HP1-beta Chromodomain Interactions with Methylated Histone Tails; Potency, µM (top dose mostly 114 µM), for the others: top-dose activity change, negative = inhibition, usual class: inhibitors; Chromobox protein homolog 1 (Homo sapiens), P83916; 390,000 tested, 0.56% active; AlphaScreen HP1-beta / biotin-H3K9me3 peptide binding; also: potency is read from the fitted curve at half-maximal effect; nearly all actives have a fitted effect of over 70% in size
Target sequence (P83916 whole entry, looked up): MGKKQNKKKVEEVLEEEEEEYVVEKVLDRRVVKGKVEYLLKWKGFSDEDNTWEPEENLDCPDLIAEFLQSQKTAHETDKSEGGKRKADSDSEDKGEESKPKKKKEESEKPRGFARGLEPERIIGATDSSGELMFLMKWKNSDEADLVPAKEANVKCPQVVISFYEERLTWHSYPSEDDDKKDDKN
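AlphaScreen: HP1-beta (50 nM) preformed 30 min with biotin-H3(1-18)K9me3 peptide (50 nM) in PBS pH 7.4, 0.01% Tween-20. Compound added for 30 min at RT, then streptavidin donor/nickel chelate acceptor beads (10 ug/mL) for 30 min.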
VDR inhibitor: Inhibitors of the vitamin D receptor (VDR): qHTS. VDR-SRC2-3 peptide fluorescence polarization, 2 h. Vitamin D3 receptor (Homo sapiens), P11473. 400,000 tested, 0.93% active. Potency, µM, for inactives: max response, negative = inhibition, hits mostly inhibitors. AID 504847, 2011; also: potency is read from the fitted curve at half-maximal effect; % is scaled to controls: 0 for no effect and ±100 for the full control effect
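VDR–SRC2-3 interaction, FP format. Cmpds 23 nl via pintool, brief spin, 2 h ambient incubation.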
G9a inh: qHTS Assay for Inhibitors of Histone Lysine Methyltransferase G9a; Histone-lysine N-methyltransferase EHMT2 (Homo sapiens), Q96KQ7; G9a H3K9 monomethylation, AlphaScreen, 2 h; Potency, µM (series often up to 102 µM), for inactives: at the top dose activity, negative = inhibition, hits mostly inhibitors; 350,000 tested, 8.8% active; also: potency is read from the fitted curve at half-maximal effect; % is scaled to controls: 0 for no effect and ±100 for the full control effect; nearly all actives have a fitted effect of over 75% in size
Target sequence (Q96KQ7 913-1193 limits assumed): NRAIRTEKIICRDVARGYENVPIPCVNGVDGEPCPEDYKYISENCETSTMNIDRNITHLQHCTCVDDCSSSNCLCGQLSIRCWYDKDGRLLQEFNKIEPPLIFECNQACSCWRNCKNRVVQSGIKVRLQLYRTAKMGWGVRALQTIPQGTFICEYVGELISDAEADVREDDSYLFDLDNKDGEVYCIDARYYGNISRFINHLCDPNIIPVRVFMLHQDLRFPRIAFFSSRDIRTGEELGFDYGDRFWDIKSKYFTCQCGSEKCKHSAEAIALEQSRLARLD
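AlphaScreen detection with an anti-monomethyl H3K9 antibody quantified product after a 2 h room-temperature reaction containing 500 nM biotinylated H3K9 peptide, 20 µM SAM and 20 nM enzyme, which had been preincubated 15 min with compound.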
PLK1 PBD block: qHTS for Inhibitors of PLK1-PDB (polo-like kinase 1 - polo-box domain): Primary Screen; Plk1 PBD binding of FITC phosphopeptide, fluorescence polarization; Serine/threonine-protein kinase PLK1 (Homo sapiens), P53350; Potency, µM, for the others: max response, negative = inhibition, hits mostly inhibitors; 360,000 tested, 2.8% active; also: potency is read from the fitted curve at half-maximal effect; series mostly up to about 57 µM; % is scaled to controls: 0 for no effect and ±100 for the full control effect; nearly all actives have a fitted effect of over 65% in size
BAZ2B inh: qHTS Assay for Inhibitors of BAZ2B. Bromodomain adjacent to zinc finger domain protein 2B (Homo sapiens), Q9UIF8. 360,000 tested, 4.4% active. AlphaScreen BAZ2B-H3K14Ac peptide displacement. Potency, µM (series often up to 114 µM), for inactives: top-dose activity change, negative = inhibition, hits mostly inhibitors. AID 504333, 2011; also: potency is read from the fitted curve at half-maximal effect; % is scaled to controls: 0 for no effect and ±100 for the full control effect; nearly all actives have a fitted effect of over 60% in size
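Compounds, titrated to a top concentration of 110 uM, were incubated 30 min at room temperature with preformed BAZ2B/acetyl-K14 H3 peptide complex (50 nM each). Proximity signal was measured by AlphaScreen after 20 min with beads.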
JMJD2A Tudor: qHTS Assay for Inhibitors of JMJD2A-Tudor Domain; AlphaScreen JMJD2A-Tudor / H3K4me3 peptide binding; AID 504339, 2011; Lysine-specific demethylase 4A (Homo sapiens), O75164; 390,000 tested, 4.4% active; Potency, µM (series often up to 114 µM), for the others: at the highest dose activity change, negative = inhibition, actives largely listed as inhibitors; also: potency is read from the fitted curve at half-maximal effect; % is scaled to controls: 0 for no effect and ±100 for the full control effect; nearly all actives have a fitted effect of over 50% in size
USP1-UAF1 confirm: Inhibitors of USP1/UAF1: Hit Validation in Primary Assay. shares compounds with VDR inhibitor. Ub-Rhodamine cleavage, fluorescence kinetic read. Potency, µM (highest dose often 114 µM), for the others: at the top dose activity change, negative = inhibition, actives largely listed as inhibitors. 50 tested, 50% active
VDR inh confirm: qHTS for Inhibitors of the vitamin D receptor (VDR): Hit Validation in Primary Screen | shares compounds with VDR inhibitor | VDR-coactivator inhibition assay, qHTS confirmation | Potency, µM, actives largely listed as inhibitors | 840 tested, 89% active | AID 602199, 2012; also: potency is read from the fitted curve at half-maximal effect
VDR FP fluor: qHTS for Inhibitors of the vitamin D receptor (VDR): Hit Validation using a Fluorescein Assay. Potency, µM (top dose mostly 57.1 µM), inactives show top-dose activity change, negative = inhibition, most hits filed as inhibitors. AID 602200, 2012. 840 tested, 48% active. VDR-coactivator binding, fluorescein fluorescence polarization. shares compounds with VDR inhibitor; also: potency is read from the fitted curve at half-maximal effect
VDR bla reporter: qHTS for Inhibitors of the vitamin D receptor (VDR): Hit Validation using a Beta-Lactamase Assay; shares compounds with VDR inhibitor; Potency, µM (doses to about 46.1 µM), for inactives: at the top dose activity change, negative = inhibition, actives largely listed as inhibitors; VDR beta-lactamase reporter cells, FRET ratio; cells co-treated with VDR agonist LG190178; 840 tested, 23% active; also: potency is read from the fitted curve at half-maximal effect; % is scaled to controls: 0 for no effect and ±100 for the full control effect
VDR viability: qHTS for Inhibitors of the vitamin D receptor (VDR): Hit Validation using a Cytotoxicity Assay; cytotoxicity counter-screen, cell viability, qHTS; 840 tested, 18% active; shares compounds with VDR inhibitor; AID 602204, 2012; Potency, µM (top dose mostly 48.3 µM), for inactives: at the highest dose activity change, negative = cytotoxicity, most hits filed as cytotoxic;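 also: potency is read from the fitted curve at half-maximal effect; plate controls were DMSO for no effect and high-concentration cycloheximide for full effect; nearly all actives have a fitted effect of over 75% in size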
TbPYK confirm: qHTS of Trypanosoma Brucei Inhibitors: Confirmatory Assay for Cherry-picked Compounds; recombinant TbPYK, Kinase-Glo ATP luminescence; shares compounds with PLK1 PBD block; Potency, µM (titrated, usually from 76.9 µM), without a hit: at the highest dose activity change, negative = inhibition, hits mostly inhibitors; 890 tested, 67% active; also: potency is read from the fitted curve at half-maximal effect; % is scaled to controls: 0 for no effect and ±100 for the full control effect; nearly all actives have a fitted effect of over 70% in size
TbPYK ADP-Glo: qHTS of Trypanosoma Brucei Inhibitors: Orthogonal Assay for Cherry-picked Compounds; shares compounds with PLK1 PBD block; recombinant TbPYK, ADP-Glo luminescence, 60 min; Potency, µM (series often up to 76.9 µM), without a hit: at the top dose activity change, negative = inhibition, hits mostly inhibitors; 890 tested, 62% active; also: potency is read from the fitted curve at half-maximal effect; % is scaled to controls: 0 for no effect and ±100 for the full control effect; nearly all actives have a fitted effect of over 75% in size
The depositor's hits bear a star; u = inconclusive; x = no result given; [ ] = remark or other dose. Only some compounds are listed: those with a hit (about 11% of all), similar ones and a draw of the others. Calls follow the shape of the dose curve; as a rule, active = well fitted curve in the direction sought with a large enough effect; inconclusive = small, poorly fitted or top-dose-only effect, or another doubt; inactive = no such curve, though single readings can be large; an effect the other way counts as inactive or inconclusive.

SMILES | HP1b binding inh | VDR inhibitor | G9a inh | PLK1 PBD block | BAZ2B inh | JMJD2A Tudor | VDR inh confirm | VDR FP fluor | VDR bla reporter | VDR viability | others
Cc1c(C)n(Cc2ccc(F)cc2)c2ccc(C(=O)N3CCN(c4ccc(F)cc4)CC3)cc12 | 14% | 13% | -43%[59 µM] | x | -38% | u | x | x | x | x
CC1CC(C)CN(C(=O)COC(=O)Cc2ccc(Cl)cc2)C1 (stereo not drawn) | 24% | 11% | -5%[2.33 µM] | -3% | -3% | 2% | x | x | x | x
CCOc1cc(/C=C2\CN(C)C/C(=C\c3ccc(O)c(OCC)c3)C2=O)ccc1O | u | u | 35µM* | -9% | 45µM* | 56µM* | 18* | u | 2.9µM* | 27µM*
COc1cccc2c1C(=O)c1c(O)c3c(c(O)c1C2=O)C[C@](O)(C(C)=O)C[C@H]3O[C@@H]1C[C@H](N)[C@H](O)[C@H](C)O1 | x | 4% | u | x | x | x | x | x | x | x | USP1-UAF1 confirm=18µM*
O=C1c2ccccc2CCC1CNCCc1ccc(O)cc1 (stereo not drawn) | x | 2.8µM* | 7.9µM* | x | x | x | 14* | 28µM* | u | u
COc1ccccc1NC(=O)Cn1c(SCC(=O)NCc2ccccc2)nc2ccccc21 | 13% | 7% | 7%[59 µM] | x | -4% | -11% | x | x | x | x
CCOc1cc(/C=C2\N=C(C)OC2=O)cc(Br)c1OCC(=O)OC | -13% | 20µM* | -4%[12.7 µM] | u | 18% | -16% | 11* | u | 8% | 6%
COC(=O)c1cc(Cc2ccc(N)c(C(=O)OC)c2)ccc1N | 35% | 6% | 2%[59 µM] | -4% | -1% | -18% | x | x | x | x
CC1CCc2c(sc3ncn(N)c(=N)c23)C1 (stereo not drawn) | 18% | -21% | 10%[12.7 µM] | -26% | 0% | -13%[11.4 µM] | x | x | x | x
O=C1/C(=C/c2cccnc2)CCC/C1=C\c1cccnc1 | 10% | 50µM* | -28% | -13% | -6% | -24% | 13* | 20µM* | 5.8µM* | 15µM*
Cc1ccc(NCC(=O)N=Nc2c(O)[nH]c3ccc([N+](=O)[O-])cc23)cc1 | 41% | 23% | x | -22% | -15% | -25% | x | x | x | x
O=C(CCC(=O)OCc1ccc(C(=O)Oc2ccc(Cl)cc2)cc1)Nc1ccccc1 | 32% | -3% | 17%[59 µM] | -8% | -10% | -9% | x | x | x | x
COc1ccc(SCC(Cc2ccccc2)N2CCN(CC(C)C)CCC2=O)cc1 (stereo not drawn) | 181% | u | x | x | x | 136% | 7.9* | u | 4% | 23%
COC(=O)c1cc(C(=O)N2CCN(c3cccc(C)c3C)CC2)cc([N+](=O)[O-])c1 | u | 13% | x | -20% | u | u | x | x | x | x
CCOc1ccc(CC(=O)NCC(c2cccs2)S(=O)(=O)c2ccc(F)c(C)c2)cc1 (stereo not drawn) | 37% | 4% | 3%[12.7 µM] | x | -1% | -13% | x | x | x | x
CN(C)/C=C(\C#N)C(=O)Nc1ccccc1 | 46% | -19% | 0% | 1% | 0% | -8% | x | x | x | x
COc1cc(/C=C2/C(=O)c3cccc([N+](=O)[O-])c3C2=O)c(Br)cc1O | 25µM* | 20µM* | 10µM* | 1.5µM* | 20µM* | 18µM* | 7.5* | 3.2µM* | u | u | TbPYK confirm=25µM*;TbPYK ADP-Glo=-17%
CCOc1cc(C(=O)N[C@@H](C)C(=O)N2CCC3(CC2)NCCc2[nH]cnc23)cc(OCC)c1OCC | 20% | 29% | x | -2% | -16% | -8% | x | x | x | x
N#Cc1nc(-c2ccco2)oc1N1CCOCC1 | 33% | 9% | 9%[59 µM] | -2% | 4% | -4% | x | x | x | x
O=C1NN(c2ccccc2)C(=O)/C1=C\c1cccc(OC(=O)c2cccs2)c1 | 3% | 50µM* | u | 1.5µM* | 56µM* | u | 8.4* | u | u | u
O=C(Nc1ccc(OC(F)F)cc1)c1nc(S(=O)(=O)Cc2ccccc2F)ncc1Cl | x | x | x | x | x | x | 6.3* | 4µM* | 16µM* | 17µM*
Clc1ccc(Cl)c(-c2nn3c(COc4ccccc4)nnc3s2)c1 | u | u | 1.8µM* | 5.3µM* | 5% | u | 11* | 7.1µM* | -15% | -27%
Cc1cc2c(cc1Cl)N(C(=O)Nc1ccc(Oc3cccnc3C)nc1)CC2 | x | -5% | u | x | x | x | x | x | x | x | USP1-UAF1 confirm=u
